Measured values taken from PubChem BioAssay (NCI).
This is part of a sample that, as a whole, favours compounds with a hit. Of some 79,000 tested, about 15% had one in any assay. The source made the active and inactive calls. No stated cut-off is given here; in the data, active means growth inhibition above about 70%; inactive means the rest.

Experiments:
[1] = NCI Yeast Anticancer Drug Screen. Data for the rad52 strain (AID 147);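 further: 0% = growth of vehicle-treated control cultures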; conditions: S. cerevisiae rad52 mutant growth inhibition, stronger effect = higher value
In short: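 Compounds are applied to a genetically defined yeast strain lacking normal DNA damage repair, and inhibition of growth is expressed relative to cultures given vehicle only.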

[2] = NCI Yeast Anticancer Drug Screen. Data for the wt1 strain (AID 149);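 further: 0% = growth of vehicle-treated wt1 cultures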; conditions: S. cerevisiae wt1 strain (SPY 50644) growth inhibition, stronger effect = higher value
In short: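 Compounds are added to wt1 yeast cultures. Growth is then measured. Inhibition is expressed relative to vehicle-treated controls.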

[3] = NCI Yeast Anticancer Drug Screen. Data for the rad50EPP+ strain (AID 151);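 further: 0% = growth of vehicle-treated control cultures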; conditions: S. cerevisiae rad50 mutant strain, stronger effect = higher value
In short: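 Compounds were applied to the rad50EPP+ yeast strain, which bears a defined DNA repair alteration, and growth inhibition was determined relative to vehicle-treated cultures.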

[4] = NCI Yeast Anticancer Drug Screen. Data for the mgt1 strain (AID 153); conditions: S. cerevisiae mgt1 mutant growth inhibition, stronger effect = higher value
In short: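 Strain: mgt1 yeast, one of a set carrying defined DNA damage repair or cell cycle control alterations. Compound-treated growth compared with vehicle.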

[5] = NCI Yeast Anticancer Drug Screen. Data for the rad50 strain (AID 155);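 further: 0% = growth of vehicle-only cultures of the same strain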; conditions: S. cerevisiae rad50 strain growth inhibition, stronger effect = higher value
In short: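 Inhibition values express reduced yeast growth in compound-treated cultures relative to vehicle-treated controls.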

[6] = NCI Yeast Anticancer Drug Screen. Data for the mec2-1 strain (AID 157); conditions: S. cerevisiae mec2-1 strain, stronger effect = higher value
In short: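 Strain: mec2-1 (DNA repair/cell cycle alteration). Compound exposure, then growth measured; inhibition expressed relative to vehicle.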

[7] = NCI Yeast Anticancer Drug Screen. Data for the rad14 strain (AID 159);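 further: 0% = growth of vehicle-treated control cultures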; conditions: S. cerevisiae rad14 strain growth inhibition, stronger effect = higher value
In short: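 A mutant yeast strain defective in DNA damage repair is treated with compound; inhibition of its growth is scored against untreated, vehicle-exposed cultures.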

[8] = NCI Yeast Anticancer Drug Screen. Data for the sgs1 mgt1 strain (AID 161);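 further: 0% = growth of cultures given vehicle only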; conditions: S. cerevisiae sgs1 mgt1 strain, stronger effect = higher value
In short: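 Read-out: growth inhibition vs vehicle controls. Cells: mutant yeast strain deficient in DNA damage repair.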

[9] = NCI Yeast Anticancer Drug Screen. Data for the CLN2oe strain (AID 163);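 further: 0% = growth of vehicle-only control cultures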; conditions: S. cerevisiae CLN2oe strain, stronger effect = higher value
In short: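 Growth of a genetically modified yeast strain is measured after compound exposure and compared with cultures given vehicle alone.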

[10] = NCI Yeast Anticancer Drug Screen. Data for the cln2 rad14 strain (AID 165);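 further: 0% = growth equal to vehicle treated cultures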; conditions: S. cerevisiae cln2 rad14 strain, stronger effect = higher value
In short: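 Compounds are applied to the cln2 rad14 yeast strain, and growth is then compared with that of vehicle-treated cultures to give inhibition.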

[11] = NCI Yeast Anticancer Drug Screen. Data for the bub3 strain (AID 167); conditions: S. cerevisiae bub3 mutant strain, stronger effect = higher value
In short: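 Steps: expose the mutant yeast strain to compound; grow alongside vehicle-treated cultures; measure growth; express inhibition against the vehicle cultures.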

[12] = NCI Yeast Anticancer Drug Screen. Data for the wt2 strain (AID 169);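 further: 0% = growth of vehicle-treated yeast cultures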; conditions: S. cerevisiae wt2 strain growth inhibition, stronger effect = higher value
In short: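 This strain belongs to a panel of yeast strains with defined genetic alterations in DNA damage repair or cell cycle control. Compounds are applied, and growth inhibition is measured against vehicle-treated cultures.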

[13] = NCI Yeast Anticancer Drug Screen. Data for the sgs1 strain (AID 173);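 further: 0% = growth of vehicle-only control cultures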; conditions: S. cerevisiae sgs1 mutant, stronger effect = higher value
In short: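 Growth of a yeast strain bearing a defined genetic alteration is measured after compound treatment. Inhibition is expressed relative to vehicle-only controls.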

[14] = NCI Yeast Anticancer Drug Screen. Data for the mlh1 rad18 strain (AID 175); conditions: S. cerevisiae mlh1 rad18 strain growth inhibition, stronger effect = higher value
In short: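 Read-out is yeast growth inhibition, calculated against vehicle-only controls. The compound was applied to a strain engineered with DNA damage repair alterations.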

[15] = NCI Yeast Anticancer Drug Screen. Data for the rad18 strain (AID 177); conditions: S. cerevisiae rad18 mutant growth inhibition, stronger effect = higher value
In short: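 Growth of the mutant yeast strain after compound exposure, normalised to vehicle-only cultures.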

[16] = at 5.0 µM (retest, dose inferred, filed as 0.5)
[17] = at 50.0 µM (retest, dose inferred, filed as 5.0)

Measured: growth inhibition

Cc1cccc(/C=N/NC(=S)N2CCCC2)n1
active: [1]; at 33.0 µM 94% | [1]; at 100.0 µM 96% | [2]; at 33.0 µM 94% | [2]; at 100.0 µM 96% | [4]; at 33.0 µM 94% | [4]; at 100.0 µM 96% | [5]; at 33.0 µM 95% | [5]; [17] 94% | [5]; at 50.0 µM 86.3% | [5]; at 100.0 µM 95% | [6]; at 11.0 µM 73% | [6]; at 33.0 µM 94% | [6]; [17] 95% | [6]; at 50.0 µM 89.8% | [6]; at 100.0 µM 97% | [7]; at 11.0 µM 74% | [7]; at 33.0 µM 96% | [7]; at 100.0 µM 98% | [8]; at 50.0 µM 88.2% | [9]; at 33.0 µM 93% | [9]; at 100.0 µM 96% | [10]; [17] 94% | [10]; at 50.0 µM 87% | [11]; at 33.0 µM 95% | [11]; [17] 96% | [11]; at 50.0 µM 88.5% | [11]; at 100.0 µM 96% | [12]; at 33.0 µM 93% | [12]; at 100.0 µM 96% | [13]; at 33.0 µM 95% | [13]; at 100.0 µM 96% | [14]; [17] 95% | [14]; at 50.0 µM 86% | [15]; at 33.0 µM 95% | [15]; at 100.0 µM 96%
inactive: [1]; at 1.2 µM -25% | [1]; at 3.7 µM -26% | [1]; at 11.0 µM 27% | [2]; at 1.2 µM -4% | [2]; at 3.7 µM 1% | [2]; at 11.0 µM 12% | [3]; at 1.2 µM -21% | [3]; at 3.7 µM -21% | [3]; at 11.0 µM -24% | [3]; at 33.0 µM -27% | [3]; at 100.0 µM 38% | [4]; at 1.2 µM -13% | [4]; at 3.7 µM -14% | [4]; at 11.0 µM 18% | [5]; at 1.2 µM -10% | [5]; at 3.7 µM -14% | [5]; [16] 26% | [5]; at 11.0 µM 35% | [6]; at 1.2 µM -24% | [6]; at 3.7 µM -21% | [6]; [16] 36% | [7]; at 1.2 µM 2% | [7]; at 3.7 µM 6% | [8]; [16] 25% | [8]; [17] 47% | [9]; at 1.2 µM -30% | [9]; at 3.7 µM -31% | [9]; at 11.0 µM 10% | [10]; [16] 2% | [11]; at 1.2 µM -13% | [11]; at 3.7 µM -8% | [11]; [16] 40% | [11]; at 11.0 µM 32% | [12]; at 1.2 µM -6% | [12]; at 3.7 µM -8% | [12]; at 11.0 µM 10% | [13]; at 1.2 µM -19% | [13]; at 3.7 µM -21% | [13]; at 11.0 µM 17% | [14]; [16] 14% | [15]; at 1.2 µM -17% | [15]; at 3.7 µM -14% | [15]; at 11.0 µM 12%

CCOC(=O)CC1(C(=O)OCC)c2[nH]c3ccccc3c2CCN1Cc1ccccc1 (stereo not drawn)
active: [5]; at 50.0 µM 70.9%
inactive: [1]; at 1.2 µM -1% | [1]; at 3.7 µM 0% | [1]; at 11.0 µM 1% | [1]; at 33.0 µM 7% | [1]; at 100.0 µM 45% | [2]; at 1.2 µM -3% | [2]; at 3.7 µM -2% | [2]; at 11.0 µM -1% | [2]; at 33.0 µM -5% | [2]; at 100.0 µM 42% | [3]; at 1.2 µM -7% | [3]; at 3.7 µM -7% | [3]; at 11.0 µM -11% | [3]; at 33.0 µM -9% | [3]; at 100.0 µM 0% | [4]; at 1.2 µM -2% | [4]; at 3.7 µM -1% | [4]; at 11.0 µM 1% | [4]; at 33.0 µM 3% | [4]; at 100.0 µM 50% | [5]; at 1.2 µM -2% | [5]; at 3.7 µM -2% | [5]; [16] 50% | [5]; at 11.0 µM 5% | [5]; at 33.0 µM 5% | [5]; [17] 50% | [5]; at 100.0 µM 38% | [6]; at 1.2 µM -3% | [6]; at 3.7 µM -4%
